For part of these data: Results with a measured potency or affinity are listed apart. Activity calls are given as the source filed them. Unless noted, how the calls were made is not given here.

Experimental findings from PubChem BioAssay are described below.

Assay [1] concerns the target Cell division control protein 42 homolog (Homo sapiens) (UniProt P60953). In words: inhibition of fluorescent GTP binding to constitutively active Cdc42 – biochemical, multiplex bead flow cytometry, Bodipy-FL-GTP, dose response (AID 1333;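 active means fitted half-maximal concentration within the tested dose range, moderate curve steepness, a statistically real signal drop, and little compound fluorescence or tag-binding interference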). On the technique in general: Flow cytometry measures light scatter and fluorescence of single cells or particles in a stream.
Assay [2] has the same target. In words: inhibition of fluorescent GTP binding to wildtype Cdc42 – biochemical, multiplex bead flow cytometry, Bodipy-FL-GTP, dose response (AID 1334;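 active means fitted half-maximal concentration within the tested range, moderate curve steepness, significant signal drop, and little compound fluorescence or bead-linkage interference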). The conditions noted are these: bead-based flow cytometry, Bodipy-FL-GTP binding to GST-Cdc42; at 100 µM (top of the series) unless noted.
Assay [3] deals with GTPase HRas (Homo sapiens) (UniProt P01112). In words: Ras wt fluorescent GTP loading blockade – biochemical, wildtype, multiplex bead flow cytometry, dose response (AID 1335;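 active means fitted half-maximal concentration within 10 nM to 100 µM, steepness 0.5 to 2, significant signal drop, low assay interference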). The settings on record: bead-based flow cytometry, Bodipy-GTP binding to GST-Ras; at 100 µM (top of the series) unless noted.
Sequence of GTPase HRas (Homo sapiens) (P01112 whole entry, looked up): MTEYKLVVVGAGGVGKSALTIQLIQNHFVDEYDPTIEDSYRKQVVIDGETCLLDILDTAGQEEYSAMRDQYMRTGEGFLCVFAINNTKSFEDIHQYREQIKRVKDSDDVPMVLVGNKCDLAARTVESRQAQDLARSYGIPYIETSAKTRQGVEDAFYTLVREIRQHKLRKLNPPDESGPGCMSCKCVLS
Assay [4] deals with Ras-related protein Rab-7a (dog), GTP binding. In words: blockers of fluorescent GTP binding to Rab7 – biochemical, wildtype, multiplex bead flow cytometry, dose response (AID 1336).
The target in assay [5] is Ras-related C3 botulinum toxin substrate 1 (Homo sapiens) (UniProt P63000). Briefly: inhibition of wildtype Rac1 nucleotide loading – biochemical, multiplex bead flow cytometry, dose response (AID 1340;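 active means dose curve with midpoint inside tested range, moderate steepness, plateau gap beyond fit error, low compound glow and bead-link interference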). The settings on record: GST-Rac1 beads, Bodipy-FL-GTP binding; at 100 µM (top of the series) unless noted.
Assay [6] deals with GTPase HRas (Homo sapiens) (UniProt P01112). In words: blockade of GTP loading onto mutant Ras – biochemical, activated mutant, multiplex bead flow cytometry, dose response (AID 1341;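 active means dose-response curve with midpoint inside the tested range, moderate steepness, significant amplitude and little compound fluorescence or bead-attachment interference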;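 further: GST-tagged constitutively activated Ras mutant immobilized on beads and multiplexed with other GTPases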).

Sequence of Cell division control protein 42 homolog (Homo sapiens) (P60953 whole entry, looked up): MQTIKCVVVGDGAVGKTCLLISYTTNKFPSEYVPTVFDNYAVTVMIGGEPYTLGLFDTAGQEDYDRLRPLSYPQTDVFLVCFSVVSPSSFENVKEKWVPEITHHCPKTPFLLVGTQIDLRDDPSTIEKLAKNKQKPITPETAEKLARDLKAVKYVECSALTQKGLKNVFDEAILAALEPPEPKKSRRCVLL

As to `COc1ccc(CC(=O)Nc2ccc(S(=O)(=O)NC(C)C)cc2)cc1`, the molecule was called inactive in assay [1], in assay [4] and in assay [6]. Moreover, the fluorescence, percent of control (lower = inhibition) in assay [2] came out at 51.9%. The GTP binding, percent of control in assay [3] amounted to 66.7%. This molecule displayed a GTP binding signal, raw median fluorescence (lower = inhibition) (MCF (arbitrary fluorescence units)) in assay [5] of 0.

As for `Cc1c(C(=O)N/N=C/c2ccc(-c3ccccc3[N+](=O)[O-])o2)sc(N)c1C#N`, the molecule was called inactive in assay [1], in assay [4] and in assay [6]. Further, the fluorescence, percent of control (lower = inhibition) in assay [2] was found to be 37.4%. In addition, the GTP binding, percent of control in assay [3] was 49.1%. For the same molecule, in assay [5], the GTP binding signal, raw median fluorescence (lower = inhibition) (MCF (arbitrary fluorescence units)) came out at 157.

`S=C(Nc1ccc(Oc2ccccc2)cc1)NC1CCCCCC1`: the call in assay [1], in assay [4] and in assay [6] was inactive. Besides, in assay [2], the fluorescence, percent of control (lower = inhibition) is 28%. In addition, the GTP binding, percent of control in assay [3] was found to be 87.3%. In assay [5], this molecule gave a GTP binding signal, raw median fluorescence (lower = inhibition) (MCF (arbitrary fluorescence units)) of 300.

Turning to `Cc1nc2ccc(NC(=O)COc3ccccc3)cc2s1`, the result in assay [1], in assay [4] and in assay [6] was inactive. In addition, the fluorescence, percent of control (lower = inhibition) in assay [2] amounted to 37.6%. Moreover, in assay [3], the GTP binding, percent of control stood at 89.8%. In addition, the GTP binding signal, raw median fluorescence (lower = inhibition) (MCF (arbitrary fluorescence units)) in assay [5] is 271.

On to `CCOc1cccc(/C(O)=C2/C(=O)C(=O)N(CCOC)C2c2ccncc2)c1` (stereo not given), for which the result in assay [1], in assay [4] and in assay [6] was inactive. For the same molecule, in assay [2], the fluorescence, percent of control (lower = inhibition) came to 46.9%. Further, in assay [3], the GTP binding, percent of control came to 57.7%. The GTP binding signal, raw median fluorescence (lower = inhibition) (MCF (arbitrary fluorescence units)) in assay [5] came to 0.

`Cc1ccc(C2C(C#N)C(C#N)N3CCCN23)cc1` (stereo not given): the molecule was classed as inactive in assay [1], in assay [4] and in assay [6]. For the same molecule, the fluorescence, percent of control (lower = inhibition) in assay [2] was determined as 99.2%. Further, the GTP binding, percent of control in assay [3] is 156%. For the same molecule, in assay [5], the GTP binding signal, raw median fluorescence (lower = inhibition) (MCF (arbitrary fluorescence units)) worked out at 200.

As to `CCNC(=S)N=Nc1c(O)[nH]c2ccc([N+](=O)[O-])cc12`, the call in assay [1], in assay [4] and in assay [6] was inactive. Also, the fluorescence, percent of control (lower = inhibition) in assay [2] came to 32.4%. Moreover, in assay [3], the GTP binding, percent of control is 72.3%. Also, the GTP binding signal, raw median fluorescence (lower = inhibition) (MCF (arbitrary fluorescence units)) in assay [5] amounted to 141.

Turning to `O=C(Nc1nccs1)c1ccc(-c2cccc([N+](=O)[O-])c2)o1`, the call in assay [1], in assay [4] and in assay [6] was inactive. Also, the fluorescence, percent of control (lower = inhibition) in assay [2] is 31.6%. The same molecule displayed a GTP binding, percent of control in assay [3] of 72.4%. The same molecule had a GTP binding signal, raw median fluorescence (lower = inhibition) (MCF (arbitrary fluorescence units)) in assay [5] of 181.

In the case of `Cc1cc(-c2n[nH]c(=S)n2/N=C/c2cccc([N+](=O)[O-])c2)n[nH]1`, the molecule was classed as inactive in assay [1], in assay [4] and in assay [6]. Also, the fluorescence, percent of control (lower = inhibition) in assay [2] came out at 35%. In assay [3], this molecule came in with a GTP binding, percent of control of 51%. The same molecule gave a GTP binding signal, raw median fluorescence (lower = inhibition) (MCF (arbitrary fluorescence units)) in assay [5] of 102.

As for `Cc1noc(/C=C/c2ccc(-c3ccccc3Cl)o2)c1[N+](=O)[O-]`, the molecule was called inactive in assay [1], in assay [4] and in assay [6]. In assay [2], the fluorescence, percent of control (lower = inhibition) was 125%. In assay [3], this molecule showed a GTP binding, percent of control of 171%. In addition, the GTP binding signal, raw median fluorescence (lower = inhibition) (MCF (arbitrary fluorescence units)) in assay [5] was found to be 199.

As for `N#Cc1ccc2ccn(CC(=O)N3CCCc4ccccc43)c2c1`, the molecule was called inactive in assay [1], in assay [4] and in assay [6]. Also, the fluorescence, percent of control (lower = inhibition) in assay [2] was 40%. Further, the GTP binding, percent of control in assay [3] turned out to be 89.5%. Also, the GTP binding signal, raw median fluorescence (lower = inhibition) (MCF (arbitrary fluorescence units)) in assay [5] amounted to 351.

Consider `COc1cccc2c1c(C(=O)O)cn2CCOc1ccccc1C`, for which the outcome in assay [1], in assay [4] and in assay [6] was inactive. The fluorescence, percent of control (lower = inhibition) in assay [2] was determined as 58.5%. In assay [3], this molecule returned a GTP binding, percent of control of 212%. The GTP binding signal, raw median fluorescence (lower = inhibition) (MCF (arbitrary fluorescence units)) in assay [5] is 55.1.

Turning to `Cc1ccc(-c2ccc(/C=C3\SC(N4CCOCC4)=NC3=O)o2)cc1`, the call in assay [1], in assay [4] and in assay [6] was inactive. The fluorescence, percent of control (lower = inhibition) in assay [2] amounted to 31.4%. The same molecule had a GTP binding, percent of control in assay [3] of 71.6%. Further, in assay [5], the GTP binding signal, raw median fluorescence (lower = inhibition) (MCF (arbitrary fluorescence units)) was found to be 195.

Turning to `CCOC(=O)CCCCC(=O)c1[nH]c(=O)[nH]c1CSc1nnc2c3cc(Br)ccc3n(C)c2n1`, the call in assay [1], in assay [4] and in assay [6] was inactive. The fluorescence, percent of control (lower = inhibition) in assay [2] was 34.4%. In assay [3], this molecule came in with a GTP binding, percent of control of 80.3%. In assay [5], the GTP binding signal, raw median fluorescence (lower = inhibition) (MCF (arbitrary fluorescence units)) is 167.

Turning to `Cc1ccc(NC(=O)Nc2ccnc(-c3cccnc3)n2)cc1`, the molecule was called inactive in assay [1], in assay [4] and in assay [6]. The fluorescence, percent of control (lower = inhibition) in assay [2] was found to be 36.6%. Further, in assay [3], the GTP binding, percent of control stood at 73.3%. In assay [5], this molecule showed a GTP binding signal, raw median fluorescence (lower = inhibition) (MCF (arbitrary fluorescence units)) of 162.
